Results published in PubChem BioAssay (NCI).
About 83,000 compounds went through this panel and 20% of them were active in at least one assay; those are over-represented in the sample as a whole.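 Activity criterion: percent growth below 10, measured after cells in 96-well plates were exposed to a single compound concentration for 48 hours.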 The source made the active and inactive calls.

Experiments:
Assay in all cases: NCI-60 one-dose screen, 48 h (100 = growth as untreated, 0 = no growth, -100 = all killed)
Settings in all cases: 10 µM unless noted
DU-145 prostate = test system: DU-145 prostate
K-562 leukemia = test system: K-562 leukemia
MALME-3M melanoma = test system: MALME-3M melanoma
MDA-MB-231 breast = test system: MDA-MB-231 breast
RXF 393 renal = test system: RXF 393 renal
SF-268 CNS = test system: SF-268 CNS
SF-295 CNS = test system: SF-295 CNS
SF-539 CNS = test system: SF-539 CNS
UACC-257 melanoma = test system: UACC-257 melanoma
M14 melanoma = test system: M14 melanoma
HCT-15 colon = test system: HCT-15 colon
HT29 colon = test system: HT29 colon
SNB-75 CNS = test system: SNB-75 CNS
SNB-19 CNS = test system: SNB-19 CNS
U251 CNS = test system: U251 CNS
PC-3 prostate = test system: PC-3 prostate
SK-MEL-5 melanoma = test system: SK-MEL-5 melanoma
UACC-62 melanoma = test system: UACC-62 melanoma
LOX IMVI melanoma = test system: LOX IMVI melanoma
SK-MEL-28 melanoma = test system: SK-MEL-28 melanoma

Measured: growth

CCN(CC)Cc1cccc(C(=O)OC)c1
inactive: DU-145 prostate 111% | K-562 leukemia 110% | MALME-3M melanoma 95.3% | MDA-MB-231 breast 100% | RXF 393 renal 105% | SF-268 CNS 104% | SF-295 CNS 97.8% | SF-539 CNS 94% | UACC-257 melanoma 73.4% | M14 melanoma 91.7% | HCT-15 colon 102% | HT29 colon 106% | SNB-75 CNS 87.9% | SNB-19 CNS 101% | U251 CNS 96.3% | PC-3 prostate 78.1% | SK-MEL-5 melanoma 97.1% | UACC-62 melanoma 103% | LOX IMVI melanoma 94.1% | SK-MEL-28 melanoma 104%

O=C(Nc1ccc(Cl)cc1)Nc1ccc(Cl)c(C(F)(F)F)c1
active: K-562 leukemia -10.2% | MALME-3M melanoma -30.7% | MDA-MB-231 breast -4.47% | SF-295 CNS -28.2% | SF-539 CNS 4.38% | UACC-257 melanoma 2.84% | HCT-15 colon 8.11% | U251 CNS 4.41% | PC-3 prostate -8.98% | SK-MEL-5 melanoma -13.3% | LOX IMVI melanoma 3.49%
inactive: DU-145 prostate 20.2% | RXF 393 renal 33.6% | SF-268 CNS 21.3% | M14 melanoma 11.8% | HT29 colon 18.9% | SNB-75 CNS 41.3% | SNB-19 CNS 13% | UACC-62 melanoma 23.9% | SK-MEL-28 melanoma 19.1%

COc1ccc(C(=O)COc2ccc(/C=C3\Oc4ccccc4C3=O)cc2)cc1
inactive: DU-145 prostate 120% | K-562 leukemia 101% | MALME-3M melanoma 112% | MDA-MB-231 breast 83.6% | RXF 393 renal 95.4% | SF-268 CNS 108% | SF-295 CNS 172% | SF-539 CNS 94.7% | UACC-257 melanoma 97.8% | M14 melanoma 84.7% | HCT-15 colon 96.8% | HT29 colon 102% | SNB-75 CNS 89.7% | SNB-19 CNS 90.9% | U251 CNS 97.4% | PC-3 prostate 97.3% | SK-MEL-5 melanoma 85.8% | UACC-62 melanoma 72.5% | LOX IMVI melanoma 92.6% | SK-MEL-28 melanoma 123%

CCc1ccccc1-n1c(-c2ccc(Cl)cc2)cc(-c2ccc(Cl)cc2)c(C#N)c1=O
inactive: DU-145 prostate 77.1% | K-562 leukemia 66.1% | MALME-3M melanoma 90.8% | MDA-MB-231 breast 101% | RXF 393 renal 93.3% | SF-268 CNS 83.6% | SF-295 CNS 89% | SF-539 CNS 104% | UACC-257 melanoma 98.6% | M14 melanoma 85.3% | HCT-15 colon 84.3% | HT29 colon 84.4% | SNB-75 CNS 98.6% | SNB-19 CNS 109% | U251 CNS 84.9% | PC-3 prostate 76.4% | SK-MEL-5 melanoma 88.7% | UACC-62 melanoma 84.8% | LOX IMVI melanoma 82.4% | SK-MEL-28 melanoma 99.4%

N=C1C(c2nc(-c3ccc(Br)cc3)cs2)=C(O)CN1CC1CCCO1 (stereo not given)
inactive: DU-145 prostate 69.7% | K-562 leukemia 64.1% | MALME-3M melanoma 112% | MDA-MB-231 breast 90.9% | RXF 393 renal 83% | SF-268 CNS 87.9% | SF-295 CNS 91.5% | SF-539 CNS 81.4% | UACC-257 melanoma 84.3% | M14 melanoma 91.5% | HCT-15 colon 89.5% | HT29 colon 97.5% | SNB-75 CNS 78.5% | SNB-19 CNS 87.4% | U251 CNS 74.9% | SK-MEL-5 melanoma 102% | UACC-62 melanoma 105% | LOX IMVI melanoma 60.7% | SK-MEL-28 melanoma 107%
active: PC-3 prostate 7.86%

Cn1cc2c(c1)-c1nc(Nc3ccccc3)ncc1CC2
inactive: DU-145 prostate 56.5% | K-562 leukemia 85.2% | MALME-3M melanoma 95.3% | MDA-MB-231 breast 67.4% | RXF 393 renal 62.4% | SF-268 CNS 72.2% | SF-295 CNS 84.3% | SF-539 CNS 65.6% | UACC-257 melanoma 89.7% | M14 melanoma 55% | HCT-15 colon 45.9% | HT29 colon 79.9% | SNB-75 CNS 75.7% | SNB-19 CNS 69.4% | U251 CNS 59.7% | PC-3 prostate 58.5% | SK-MEL-5 melanoma 73.2% | UACC-62 melanoma 51.1% | LOX IMVI melanoma 49.6% | SK-MEL-28 melanoma 99.9%

O=c1c2cc(F)ccc2sc2c(NCCN3CCCCC3)nc3ccccc3c12
active: K-562 leukemia -30.8% | M14 melanoma -61.7% | LOX IMVI melanoma -62.8% | SK-MEL-28 melanoma -14.9%
inactive: DU-145 prostate 53.5% | MALME-3M melanoma 58.5% | MDA-MB-231 breast 35.5% | RXF 393 renal 39.7% | SF-268 CNS 49.7% | SF-295 CNS 56% | SF-539 CNS 70.1% | UACC-257 melanoma 65.1% | HCT-15 colon 13.7% | HT29 colon 10.7% | SNB-75 CNS 37.3% | SNB-19 CNS 66.6% | U251 CNS 40.1% | PC-3 prostate 53.1% | SK-MEL-5 melanoma 70.1% | UACC-62 melanoma 36.7%

O=C1N=c2cc3c(cc2=C/C1=C/c1sc(=S)n(CCc2ccc(O)cc2)c1O)OCCO3
inactive: DU-145 prostate 80.6% | MALME-3M melanoma 36.7% | MDA-MB-231 breast 24.8% | RXF 393 renal 92.9% | SF-268 CNS 91.7% | SF-295 CNS 101% | SF-539 CNS 95.8% | UACC-257 melanoma 90.3% | M14 melanoma 27.8% | HT29 colon 21.2% | SNB-75 CNS 61.4% | SNB-19 CNS 22.9% | U251 CNS 17.8% | PC-3 prostate 41.4% | SK-MEL-5 melanoma 83.3% | UACC-62 melanoma 20.7% | SK-MEL-28 melanoma 38.7%
active: K-562 leukemia 6.11% | HCT-15 colon 9.98% | LOX IMVI melanoma 3.28%

O=C(Cc1ccc(F)c(F)c1)Nc1cc(C2(C(F)(F)F)CC2)nn1Cc1ccccc1
active: MALME-3M melanoma -37.7% | MDA-MB-231 breast -70.7% | RXF 393 renal -26.9% | SF-268 CNS 9.11% | SF-295 CNS -1.31% | UACC-257 melanoma -14.6% | HCT-15 colon 6.24% | SNB-75 CNS -14.9% | U251 CNS 4.6% | PC-3 prostate -6.07% | SK-MEL-5 melanoma -80.8% | UACC-62 melanoma -10.3% | LOX IMVI melanoma 5.44%
inactive: DU-145 prostate 20.5% | K-562 leukemia 13.3% | SF-539 CNS 16.3% | M14 melanoma 20.2% | HT29 colon 17.6% | SNB-19 CNS 13.3% | SK-MEL-28 melanoma 18.6%

NC(N)=Nc1nc2ccccc2n2c1nc1ccccc12
inactive: DU-145 prostate 33.3% | K-562 leukemia 17.9% | MALME-3M melanoma 35.6% | MDA-MB-231 breast 53.2% | RXF 393 renal 35% | SF-268 CNS 28.5% | SF-295 CNS 24.2% | SF-539 CNS 50.3% | UACC-257 melanoma 60.3% | M14 melanoma 42.6% | HCT-15 colon 25.9% | HT29 colon 18.2% | SNB-75 CNS 43.7% | SNB-19 CNS 38.8% | U251 CNS 27.8% | PC-3 prostate 48.5% | SK-MEL-5 melanoma 58.6% | UACC-62 melanoma 40.7% | LOX IMVI melanoma 20.6% | SK-MEL-28 melanoma 82.3%

Cc1ccc(/C=C/c2c(C(=O)/C=C/c3ccc(Cl)cc3)c(C)nc3ccccc23)cc1
active: DU-145 prostate -38.8% | K-562 leukemia 5.31% | MALME-3M melanoma -31.2% | MDA-MB-231 breast -24.2% | RXF 393 renal -66.4% | SF-295 CNS -29.3% | SF-539 CNS -85.5% | UACC-257 melanoma 8.99% | M14 melanoma -0.212% | HCT-15 colon -39.9% | HT29 colon 8.51% | SNB-19 CNS -21.4% | U251 CNS -36.9% | SK-MEL-5 melanoma -40.6% | UACC-62 melanoma -32.8% | LOX IMVI melanoma -91% | SK-MEL-28 melanoma -55%
inactive: SF-268 CNS 38.1% | SNB-75 CNS 68.8% | PC-3 prostate 11.6%

COc1ccc(C2C(c3nn[nH]n3)=C(N)Oc3c2ccc2ccccc32)cc1 (stereo not given)
inactive: DU-145 prostate 88% | K-562 leukemia 19.2% | MALME-3M melanoma 63.7% | MDA-MB-231 breast 31.5% | RXF 393 renal 76.3% | SF-268 CNS 72.1% | SF-295 CNS 77.8% | SF-539 CNS 73.7% | UACC-257 melanoma 89.8% | M14 melanoma 58.4% | HCT-15 colon 35% | HT29 colon 127% | SNB-75 CNS 39.9% | SNB-19 CNS 67.3% | U251 CNS 73.3% | PC-3 prostate 65.5% | SK-MEL-5 melanoma 57.5% | UACC-62 melanoma 45.9% | LOX IMVI melanoma 63.5% | SK-MEL-28 melanoma 57.4%

COc1ccc(-c2cc(-c3cc(OC)c(OC)c(OC)c3)c(C#N)c(N3CCOCC3)n2)cc1O
inactive: DU-145 prostate 59% | MALME-3M melanoma 126% | MDA-MB-231 breast 49.8% | RXF 393 renal 41.3% | SF-268 CNS 49.6% | SF-295 CNS 41.6% | SF-539 CNS 37.9% | UACC-257 melanoma 90.3% | M14 melanoma 67.5% | HCT-15 colon 23.5% | HT29 colon 108% | SNB-75 CNS 30.1% | SNB-19 CNS 52.3% | U251 CNS 51.1% | PC-3 prostate 38.9% | SK-MEL-5 melanoma 60.8% | UACC-62 melanoma 89.9% | LOX IMVI melanoma 13.7% | SK-MEL-28 melanoma 60%
active: K-562 leukemia 2.4%

CC(=O)C(C)Cc1cc2c(cc1C)C(C)(C)CCC2(C)C (stereo not given)
inactive: DU-145 prostate 107% | K-562 leukemia 105% | MALME-3M melanoma 99% | MDA-MB-231 breast 109% | RXF 393 renal 104% | SF-268 CNS 100% | SF-295 CNS 102% | SF-539 CNS 102% | UACC-257 melanoma 79.1% | M14 melanoma 88.1% | HCT-15 colon 96.7% | HT29 colon 93.3% | SNB-75 CNS 96.4% | SNB-19 CNS 116% | U251 CNS 97.1% | PC-3 prostate 77.4% | SK-MEL-5 melanoma 103% | UACC-62 melanoma 99.4% | LOX IMVI melanoma 90.7% | SK-MEL-28 melanoma 106%

COc1ccc(/C=c2\nc3n(-c4ccccc4)c4nc5c6c(sc5c(=N)n4n-3c2=O)CCCC6)cc1
inactive: DU-145 prostate 104% | K-562 leukemia 67.2% | MALME-3M melanoma 97.4% | MDA-MB-231 breast 59.9% | RXF 393 renal 98.4% | SF-268 CNS 88.8% | SF-295 CNS 98.4% | SF-539 CNS 94.9% | UACC-257 melanoma 106% | M14 melanoma 96.7% | HCT-15 colon 40.7% | HT29 colon 109% | SNB-75 CNS 42.9% | SNB-19 CNS 84.9% | U251 CNS 87.5% | PC-3 prostate 63.5% | SK-MEL-5 melanoma 70.8% | UACC-62 melanoma 74.1% | LOX IMVI melanoma 91.2% | SK-MEL-28 melanoma 102%
